Reference: PubChem BioAssay AID1259240 (Keith Lab, Institute of Cancer Science, University of …, 2017)
Values without a mark were called inactive. Calls of active or inactive are those of the source. Cut-off read from the data, not from the text of the source: active = fold change mostly below about -2 (no sharp cut-off); inactive = mostly above about -1.8.

Test: modulation of TERT promoter-driven luciferase – cell-based, luciferase reporter, human, primary screen (AID 1259240)
Settings: A2780 TERT promoter luciferase reporter, 16 h; at 20 µM, fold versus average of vehicle-only wells
O=C(C1CCN(S(=O)(=O)c2cccc3cccnc23)CC1)N1CCn2c1nc1ccccc12 gave a fold change of 1.05. Work on CN1CCN(C(=O)c2cc3c(=O)[nH]c4ccccc4c3n2C)CC1 yielded a fold change of -1.19. For Cn1c(SCC(=O)N2CCOCC2)nnc1-c1c[nH]c2ccccc12, the outcome was “inactive”. For O=C(CSc1nc2sc3c(c2c(=O)[nH]1)CCCC3)N1CCOCC1, the fold change was -4.39 (active). With CC(=O)c1ccc(N2CCN(C(=O)CCCc3nnc4n5nc(C)nc5c5ccccc5n34)CC2)cc1 the fold change was -1.6. Molecule COc1cc(OC)c(-c2nc(-c3cccnc3)no2)cc1OC has a fold change of 1.51. For CC(C)CNC(=O)CCN1C(=O)c2ccccc2S1(=O)=O, the fold change was -2.25 (active). Work on CC1CCCCC1NC(=O)CN(C)S(=O)(=O)c1ccc2c(c1)CCC(=O)N2 (centres undefined) yielded a fold change of 1.04. For Cc1nc2cc(-c3cccc(F)c3)nn2c(C)c1CCC(=O)N1CCc2ccccc21, the fold change was -2.84 (active). For CCOC(=O)C1CCN(c2c(N3CCC(C(=O)OCC)CC3)c(=O)c2=O)CC1, the fold change was 1.06. Cc1ccc(SCc2nc3sccn3c2Br)cc1 showed a fold change of -1.17. With CCN1C(=O)N/C(=C/c2cn(CC(=O)Nc3ccc(Cl)cc3)c3ccccc23)C1=O the fold change was -1.87. With Cc1csc(NC(=O)C2=CCN(S(=O)(=O)c3ccccc3)CC2)n1 the fold change was 1.13. Molecule COc1cc(NC(=O)C2CCCN(S(=O)(=O)c3ccc4c(c3)oc(=O)n4C)C2)cc(OC)c1 (centres undefined) has a fold change of 1.09. Work on FC(F)(F)c1ccc2c(c1)C1C=CCC1C(c1ccncc1)N2 (centres undefined) yielded a fold change of -1.04. With CCc1ccc(N2CC(O)=C(c3nc4ccccc4c(=O)[nH]3)C2=N)cc1 the outcome was “inactive”. Clc1ccc(Nc2c(-c3c[nH]c4ccccc34)nc3cnccn23)cc1 showed a fold change of -1.4. CSc1ccc(-c2nc3sccn3c2Nc2ccccc2)cc1 gave a fold change of -1.05. For O=C(Nc1ccc(F)cc1)c1c[nH]n2c(=O)cc(C3CCNCC3)nc12, the fold change was -1.37. With Cc1nn(-c2cc(N3CCCCC3)ccc2N)c(=O)c2ccccc12 the fold change was -1.45. CS(=O)(=O)N1N=C(c2cccs2)CC1c1ccccc1F (centres undefined) showed a fold change of -1.2. O=C(CSc1nc(-c2ccco2)cc(C(F)(F)F)n1)NCc1cccnc1 showed a fold change of -1.4. For CCOc1nc(-c2ccncc2)nc2ccccc12, the fold change was -4.22 (active). With CN(CC(=O)Nc1nccs1)S(=O)(=O)c1ccc2c(c1)n(C)c(=O)c(=O)n2C the fold change was 1.27. O=C(NCc1ccc(Cl)cc1)Nc1ccc2snnc2c1 gave a fold change of -1.36. NCCn1c(-c2cccnc2)n[nH]c1=S gave a fold change of -1.19. Work on Cn1c(=O)c2c(SCC(=O)Nc3ccc4c(c3)OCO4)nc(-c3ccco3)nc2n(C)c1=O yielded a fold change of 1.03. In the case of CCOC(=O)c1oc2ccc(S(=O)(=O)n3nc(-c4ccc(OC)cc4OC)cc3N)cc2c1C, the fold change is reported as -1.57. In the case of COc1ccc(Nc2c(-c3ccc(N4CCOCC4)cc3)nc3ncccn23)cc1OC, the fold change is reported as -1.26. CCCN(CCC)S(=O)(=O)c1ccc2c(c1)oc(=O)n2CC(=O)OCC gave a fold change of -1.16. Cc1ccc2nc(Cl)c3nncn3c2c1 gave a fold change of 1.44. For CCn1c(Oc2ccccc2)nc2c1c(=O)n(C)c(=O)n2C, the fold change was -1.53. Molecule CCOC(=O)N1CCN(c2c(NCCCOC)c(=O)c2=O)CC1 has a fold change of 1.11. Work on O=c1/c(=C/c2ccco2)sc2nc(-c3ccco3)nn12 yielded a fold change of -1.71. For CC(C)C(NS(=O)(=O)c1cccc2nsnc12)C(=O)N1CCCCC1 (centres undefined), the fold change was 1.43. Work on Cn1c(=O)cc(SCC(=O)Nc2nc3ccccc3[nH]2)c2ccccc21 yielded a fold change of -1.01. Work on O=C(NCCCN1CCCC1)C(=O)Nc1ccc2nc3n(c(=O)c2c1)CCCCC3 yielded a fold change of 1.01. Work on Cn1c(=O)c2c(SCC(=O)Nc3ccccc3F)nc(-c3cccs3)nc2n(C)c1=O yielded a fold change of 1.46. In the case of Cn1c(=O)c(=O)n(C)c2cc(S(=O)(=O)N3CCCC3C(=O)NC3CCCCC3)ccc21 (centres undefined), the fold change is reported as 1.05.
